# Measured values taken from PMC7862700, “An all-to-all approach to the identification of sequence-specific readers for epigenetic DNA modifications on cytosine”.
# How the values were obtained:
# Assay in all cases: DAPPL (digital affinity profiling via proximity ligation, sequencing); 10 mM Tris-HCl pH 7.5, 50 mM NaCl, 1 mM DTT, 4% glycerol, room temperature, 30 min; GST-TFs on glutathione beads, 16-mer random dsDNA library, 0.1% formaldehyde crosslink after washing; high values mean tight binding
# Conditions in all cases: protein: recombinant; tags: N-terminal GST; dsDNA, one strand shown
# ELK4 = molecular target: T1, ELK4 (Homo sapiens, UniProt P28324-2 1-405)
# T1 sequence: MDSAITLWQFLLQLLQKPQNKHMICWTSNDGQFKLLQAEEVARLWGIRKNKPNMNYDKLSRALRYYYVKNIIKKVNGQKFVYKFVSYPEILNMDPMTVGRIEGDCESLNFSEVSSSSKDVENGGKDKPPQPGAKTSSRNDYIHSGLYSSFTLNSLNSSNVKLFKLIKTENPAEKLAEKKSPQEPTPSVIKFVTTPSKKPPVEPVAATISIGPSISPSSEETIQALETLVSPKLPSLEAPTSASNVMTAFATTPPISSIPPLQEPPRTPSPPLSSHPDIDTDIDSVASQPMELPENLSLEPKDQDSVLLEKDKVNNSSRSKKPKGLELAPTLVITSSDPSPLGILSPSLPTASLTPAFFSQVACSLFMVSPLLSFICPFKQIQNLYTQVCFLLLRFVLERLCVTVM
# In short: (§1)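 Beads coated with glutathione captured GST-fused human transcription factors that had been expressed in yeast, and the factors were then given DNA barcodes and pooled with a tag-only sample. The pools were incubated with 200 nmole of a random double-stranded 16-mer DNA library in Tris/NaCl/DTT/glycerol buffer for 30 min at room temperature, washed, crosslinked with 0.1% formaldehyde and proximity-ligated with BsaI/T4 ligase at 37 °C for 1 h. PCR amplification and Illumina NextSeq500 sequencing came last. Binding signal is each hexamer's read frequency for a factor divided by its frequency for the tag-only sample.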
# ELF3 = molecular target: T2, ELF3 (Homo sapiens, UniProt P78545 1-371)
# T2 sequence: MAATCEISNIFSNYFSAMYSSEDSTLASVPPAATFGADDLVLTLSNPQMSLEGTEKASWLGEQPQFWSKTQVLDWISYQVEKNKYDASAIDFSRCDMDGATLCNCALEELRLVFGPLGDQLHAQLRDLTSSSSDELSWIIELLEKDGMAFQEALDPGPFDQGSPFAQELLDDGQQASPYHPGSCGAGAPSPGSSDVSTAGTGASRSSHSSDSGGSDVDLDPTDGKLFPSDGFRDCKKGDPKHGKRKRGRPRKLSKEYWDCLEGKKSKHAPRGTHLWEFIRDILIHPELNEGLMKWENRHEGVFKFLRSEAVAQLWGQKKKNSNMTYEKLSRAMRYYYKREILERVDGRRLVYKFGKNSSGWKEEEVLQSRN
# In short: as §1
# ETV1 = ETV1 (Homo sapiens, UniProt P50549 1-477)
# Chain of ETV1 (P50549 whole entry): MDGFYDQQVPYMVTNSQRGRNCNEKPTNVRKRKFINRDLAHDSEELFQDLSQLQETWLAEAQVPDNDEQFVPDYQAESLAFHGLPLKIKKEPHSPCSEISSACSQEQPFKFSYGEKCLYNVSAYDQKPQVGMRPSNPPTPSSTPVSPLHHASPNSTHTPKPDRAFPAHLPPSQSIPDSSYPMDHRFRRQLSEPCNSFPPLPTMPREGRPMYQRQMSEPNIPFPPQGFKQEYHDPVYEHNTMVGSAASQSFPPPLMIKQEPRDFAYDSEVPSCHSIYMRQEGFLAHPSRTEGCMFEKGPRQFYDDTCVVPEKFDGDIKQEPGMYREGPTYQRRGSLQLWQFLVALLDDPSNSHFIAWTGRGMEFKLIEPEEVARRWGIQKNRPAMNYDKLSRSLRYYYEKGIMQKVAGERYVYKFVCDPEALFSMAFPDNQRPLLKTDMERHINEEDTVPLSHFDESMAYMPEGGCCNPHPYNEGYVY
# In short: as §1
# ERF = molecular target: T3, ERF (Homo sapiens, UniProt P50548 1-548)
# T3 sequence: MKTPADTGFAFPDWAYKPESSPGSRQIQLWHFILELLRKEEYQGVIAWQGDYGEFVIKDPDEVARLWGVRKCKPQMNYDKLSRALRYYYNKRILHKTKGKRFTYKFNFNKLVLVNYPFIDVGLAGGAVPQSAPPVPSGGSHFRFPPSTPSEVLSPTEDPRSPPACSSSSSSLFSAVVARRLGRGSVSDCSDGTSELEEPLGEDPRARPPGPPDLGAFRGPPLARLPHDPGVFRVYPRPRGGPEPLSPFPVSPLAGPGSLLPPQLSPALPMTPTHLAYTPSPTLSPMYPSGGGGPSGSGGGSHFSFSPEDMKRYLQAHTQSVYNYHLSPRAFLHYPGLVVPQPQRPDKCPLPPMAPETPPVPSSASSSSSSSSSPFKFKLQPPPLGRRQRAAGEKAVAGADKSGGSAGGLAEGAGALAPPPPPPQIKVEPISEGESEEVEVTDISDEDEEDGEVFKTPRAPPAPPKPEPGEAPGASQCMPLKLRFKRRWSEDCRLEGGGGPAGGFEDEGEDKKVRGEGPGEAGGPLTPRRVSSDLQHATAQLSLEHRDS
# In short: as §1
# ETV3L = molecular target: T4, ETV3L (Homo sapiens, UniProt Q6ZN32 1-361)
# T4 sequence: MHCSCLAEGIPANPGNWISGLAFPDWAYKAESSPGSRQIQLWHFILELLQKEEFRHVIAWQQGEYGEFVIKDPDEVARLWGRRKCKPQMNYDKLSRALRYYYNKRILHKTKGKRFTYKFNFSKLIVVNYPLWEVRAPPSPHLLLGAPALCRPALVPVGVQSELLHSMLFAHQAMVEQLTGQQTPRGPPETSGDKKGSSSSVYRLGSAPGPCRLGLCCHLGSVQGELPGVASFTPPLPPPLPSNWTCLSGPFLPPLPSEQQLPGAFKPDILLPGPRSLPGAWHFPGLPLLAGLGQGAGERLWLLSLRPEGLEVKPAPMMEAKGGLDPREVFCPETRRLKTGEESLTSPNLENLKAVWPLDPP
# In short: as §1
# ETS2 = molecular target: T5, ETS2 (Homo sapiens, UniProt P15036 1-469)
# T5 sequence: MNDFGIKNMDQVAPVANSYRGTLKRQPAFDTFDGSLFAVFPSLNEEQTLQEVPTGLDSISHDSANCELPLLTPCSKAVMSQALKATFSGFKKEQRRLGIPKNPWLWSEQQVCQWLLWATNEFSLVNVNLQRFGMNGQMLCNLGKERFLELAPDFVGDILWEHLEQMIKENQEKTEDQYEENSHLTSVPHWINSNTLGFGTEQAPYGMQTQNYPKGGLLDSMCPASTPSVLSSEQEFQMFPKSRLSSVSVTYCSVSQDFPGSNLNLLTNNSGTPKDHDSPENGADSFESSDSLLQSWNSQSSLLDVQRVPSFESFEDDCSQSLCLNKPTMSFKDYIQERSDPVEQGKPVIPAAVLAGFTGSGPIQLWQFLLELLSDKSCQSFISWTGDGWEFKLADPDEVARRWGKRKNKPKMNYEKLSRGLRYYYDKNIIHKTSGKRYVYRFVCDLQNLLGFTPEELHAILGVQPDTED
# In short: as §1
# SPDEF = molecular target: T6, SPDEF (Homo sapiens, UniProt O95238 1-335)
# T6 sequence: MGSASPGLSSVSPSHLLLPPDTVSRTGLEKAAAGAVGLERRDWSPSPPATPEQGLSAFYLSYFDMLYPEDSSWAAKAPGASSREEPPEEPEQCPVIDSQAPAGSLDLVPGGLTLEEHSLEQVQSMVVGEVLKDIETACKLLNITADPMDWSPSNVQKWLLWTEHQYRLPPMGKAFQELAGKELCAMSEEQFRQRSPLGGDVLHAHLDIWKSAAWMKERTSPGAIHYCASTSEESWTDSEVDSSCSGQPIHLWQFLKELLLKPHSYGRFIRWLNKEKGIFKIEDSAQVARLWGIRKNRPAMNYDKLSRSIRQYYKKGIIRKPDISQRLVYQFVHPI
# In short: as §1
# ETV7 = molecular target: T7, ETV7 (Homo sapiens, UniProt Q9Y603 1-341)
# T7 sequence: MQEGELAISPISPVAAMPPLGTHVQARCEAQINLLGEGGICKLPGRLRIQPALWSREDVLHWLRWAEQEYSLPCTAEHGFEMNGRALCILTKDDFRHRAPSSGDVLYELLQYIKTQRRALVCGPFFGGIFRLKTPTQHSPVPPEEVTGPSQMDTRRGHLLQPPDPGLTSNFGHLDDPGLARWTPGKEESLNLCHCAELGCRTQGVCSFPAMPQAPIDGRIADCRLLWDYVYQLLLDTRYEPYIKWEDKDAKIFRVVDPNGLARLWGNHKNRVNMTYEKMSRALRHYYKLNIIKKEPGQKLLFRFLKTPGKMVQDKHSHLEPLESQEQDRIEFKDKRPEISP
# In short: as §1
# ETV3 = molecular target: T8, ETV3 (Homo sapiens, UniProt P41162-2 1-143)
# T8 sequence: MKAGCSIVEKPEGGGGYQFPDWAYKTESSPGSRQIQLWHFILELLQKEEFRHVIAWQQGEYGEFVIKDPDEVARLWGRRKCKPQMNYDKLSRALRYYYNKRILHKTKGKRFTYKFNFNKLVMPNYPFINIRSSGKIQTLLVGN
# In short: as §1
# ETV6 = ETV6 (Homo sapiens, UniProt P41212 1-452)
# Chain of ETV6 (P41212 whole entry): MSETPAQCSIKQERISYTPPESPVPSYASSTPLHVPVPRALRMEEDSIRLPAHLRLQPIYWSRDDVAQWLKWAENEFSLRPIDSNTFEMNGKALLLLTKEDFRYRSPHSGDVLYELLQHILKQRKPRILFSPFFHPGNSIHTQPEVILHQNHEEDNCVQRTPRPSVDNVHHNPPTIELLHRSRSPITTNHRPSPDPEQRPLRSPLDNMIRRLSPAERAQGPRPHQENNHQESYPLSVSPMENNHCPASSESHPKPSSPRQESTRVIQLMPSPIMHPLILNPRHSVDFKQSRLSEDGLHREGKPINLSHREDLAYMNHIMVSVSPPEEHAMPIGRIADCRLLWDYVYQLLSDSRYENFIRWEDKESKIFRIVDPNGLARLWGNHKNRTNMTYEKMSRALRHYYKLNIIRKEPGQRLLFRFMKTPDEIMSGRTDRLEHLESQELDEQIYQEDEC
# In short: as §1
sequence,measurement,setting,value
GGACTT,binding signal,ELK4,"1.08 fold enrichment (6-mer frequency, TF over GST control)"
same,binding signal,ELF3,"1.06 fold enrichment (6-mer frequency, TF over GST control)"
same,binding signal,ETV1,"1.22 fold enrichment (6-mer frequency, TF over GST control)"
same,binding signal,ERF,"1.01 fold enrichment (6-mer frequency, TF over GST control)"
same,binding signal,ETV3L,"1.1 fold enrichment (6-mer frequency, TF over GST control)"
same,binding signal,ETS2,"1.13 fold enrichment (6-mer frequency, TF over GST control)"
same,binding signal,SPDEF,"1.08 fold enrichment (6-mer frequency, TF over GST control)"
same,binding signal,ETV7,"1.13 fold enrichment (6-mer frequency, TF over GST control)"
same,binding signal,ETV3,"1.27 fold enrichment (6-mer frequency, TF over GST control)"
same,binding signal,ETV6,"1.13 fold enrichment (6-mer frequency, TF over GST control)"
